Laboratory results reported in ChEMBL document CHEMBL4513216, “Probing the Open Global Health Chemical Diversity Library for Multistage-Active Starting Points for Next-Generation Antimalarials” (ACS Infect Dis, 2020).
Out of some 69,000 compounds screened, about 8,600 (12%) showed an effect of 50% or more. What follows is part of a selection rich in strong results, with near analogues and random picks from the rest.

Test system: Plasmodium berghei
Experiment: Screen against P. berghei liver stage (PbLuc), transformed with Luciferase, at 10uM
Assay type: functional, HepG2
Conditions: tested at 10 uM

Structure (SMILES)	INHIBITION [%]
CCN(CC)CCNC(=O)c1cc(C(C)C)nc(N2CCCC2)n1	15.8
NC(=O)CCN1CCC(C(=O)c2cc(F)ccc2F)CC1	18.2
CC(C)C(=O)NCc1ccc(N2CCCC2)nc1	-24.2
CC(C)C(C)NC(=O)c1cc(Br)c2c(c1)OCCO2 (centres undefined)	23.5
Cc1ccc(N2CC3(CCN(c4nccs4)C3)C2)nn1	58.5
Cc1ccc(N2CC[C@@H]3CN(Cc4cccc(C)n4)C[C@@H]3C2)nn1	-2.41
N#Cc1nc(COc2ccc3c(c2)OCO3)oc1N1CCCC1	45.2
CNS(=O)(=O)c1ccc(F)c(C(=O)NCc2ccnc(OC)c2)c1	31.2
COc1ccc(F)cc1NC(=O)NCC1(C)COC1	25.25
O=C(Nc1ncn(CC(=O)N2CCCCCC2)n1)C1CCCC1	2.7
CCS(=O)(=O)NCCN(CCO)C1CCc2ccccc21 (centres undefined)	29.4
Cn1cc(CN2CCCC(CCCc3ccccn3)(C(N)=O)C2)cn1 (centres undefined)	20.8
CCOc1nnc(CN(CC)CC(=O)NC(C)C)s1	39.9
O=C1CCC(C(=O)N2CCOC(Cc3ccc(F)cc3)C2)=NN1 (centres undefined)	-11.6
COC1(CNC(=O)c2ccc3nsnc3c2)CCSC1 (centres undefined)	-3.83
O=S1(=O)c2cccnc2OC(Cc2ccccc2)CN1CC1CC1 (centres undefined)	24.5
CN1CCCN(C(=O)c2cccn2-c2ccc3c(c2)OCCO3)CC1	6.99
Cc1nnc(N2CCCC3(CN(Cc4nccs4)CCO3)C2)o1 (centres undefined)	8.67
Cc1ccc(CN(CCCn2ccnc2)Cc2cc(F)ccc2F)s1	88.1
CN(Cc1cccs1)C(=O)CN1C(=O)c2cc(Cl)c(Cl)cc2C1=O	14.8
O=C(c1ccc[nH]1)N1CCCC2(CCCN2Cc2cccnc2)C1 (centres undefined)	12.1
NC(=O)NC(=O)CCSCc1coc(-c2cccc(Cl)c2)n1	5.91
Cc1cnc(-n2cnnc2)c(-c2cccc3c2CCNC3)c1	53.3
Cc1cncnc1C1CCN(C(=O)C2(C)CCCCN2C)CC1 (centres undefined)	1.45
CCOCC(=O)Nc1nccn1Cc1ccccc1Cl	22.8
CN(C)CCn1c([C@@H]2CCCO2)cc2cccnc21	26.8

Structure (SMILES)	INHIBITION [%]
CSCC[C@H](NC(=O)CCn1cc(C(C)=O)c2ccccc21)C(=O)O	-35.7
CO[C@H]1CCN(C2CCOCC2)C[C@@H]1Cc1ccccc1	-8.51
Cc1nc(CN2CCC(N3CCN(C)C3=O)CC2)no1	11.2
NC(=O)c1cc(CC2CCCN(Cc3cnccn3)CC2)ncn1 (centres undefined)	-0.232
Cc1cnn(CC2CCCCN2Cc2nc(N)c3ccccc3n2)c1 (centres undefined)	58.2
COCC1CN(Cc2ccccn2)Cc2cn(C)nc21 (centres undefined)	45.1
NC(=O)c1cnc2n1CCN(C(=O)c1ccc(-c3cc[nH]n3)cc1)C2	11.7
COc1cccc(CNCc2cccnc2)c1	13.7
Cc1nnc(N2CCCC3(CN(c4cccc(F)c4)CCO3)C2)o1 (centres undefined)	33
CCOCCN1CCC(c2cnccn2)CC1	32.7
CN(C)CCn1c([C@H]2CCCO2)cc2cccnc21	56.8
CCc1nc(C2CCCN2C(=O)c2ccc3c(c2)nc(C)n3C)no1 (centres undefined)	-8.3
CCc1ccc(C2COCCN2C(=O)Nc2cccc(C(C)=O)c2)o1 (centres undefined)	-2.9
Cc1nc(N2CCCC2)ncc1-c1cc(O)nc(NCC2CCCO2)n1 (centres undefined)	-29.6
COCCNC(=O)[C@H]1C[C@@H]2CCN(Cc3nccs3)C[C@H]2O1	56.7
Cc1ccsc1C(=O)N1Cc2ccccc2C2(CCN(C)CC2)C1	53.5
COCCNC(=O)Cn1c(-c2ccc(F)cc2)nc(C)c(CCO)c1=O	-20.7
Cc1c(C(C)NC2CCN(C(C)C)CC2)cnn1-c1ccc(F)cc1F (centres undefined)	46.9
CC(C)Cc1noc(CN2CCCN(C(=O)c3ccccc3Cl)CC2)n1	37.2
CC(C)(C)c1n[nH]c(C2CN(C(=O)c3cc(C4CC4)on3)CCO2)n1 (centres undefined)	35.5
Cc1cnc(C(NC(=O)NCC2(CO)CC2)C2CC2)s1 (centres undefined)	22.8
Cc1ccc(Cl)cc1-n1nnnc1C1(N2CCCC2)CCCC1	33
COc1cccc(N2CCN(Cc3nccc(OC)c3OC)CC2=O)c1	11.2
CS(=O)(=O)N1CC[C@H]2OCC[C@@]2(C(=O)NCCc2ccccn2)C1	38.5
c1cc(CN2CCO[C@H]3[C@H](OCC4CCCC4)CC[C@@H]32)ccn1	62.6
CNC(=O)C1(Cc2cc(C(C)C)no2)CCN(Cc2cccnc2)C1 (centres undefined)	13.125

Structure (SMILES)	INHIBITION [%]
Cc1ccc(OCC(C)NS(C)(=O)=O)cc1C (centres undefined)	15.7
O=C(COc1cccc2c1CCC2=O)NCCOc1ccccc1	41.8
CCc1c(C)n(CCOC)c2nc3ccccc3n2c1=O	-7.81
Cc1nc(C)n(CC2CCCN2CC(=O)N(C)Cc2ccc(C)o2)n1 (centres undefined)	74.2
O=C(c1cc(Cn2ccc3ccccc32)[nH]n1)N1CCCCC1CO (centres undefined)	13
O=S(=O)(N1CCOCC1)N1CCCC1Cn1cccn1 (centres undefined)	-5.71
CCc1c(C)nc2ccccc2c1N1CCC(NC(C)=O)CC1	37.2
CCN(CC)Cc1ccc(C(=O)NC2CCc3cc(Cl)ccc32)o1 (centres undefined)	50.5
Fc1ccccc1Sc1ccccc1CNC1=NCCN1	75.7
Cn1ccc(N2CCCC(NC(=O)c3ccc(Cl)o3)C2=O)n1 (centres undefined)	-34.8
Cc1cc(C)nc(N2CC[C@H](Oc3ccccc3F)[C@@H](O)CC2)n1	42.6
Cc1cc(Br)c(O)c(C(=O)N2CCC(CN3CCCCCC3)CC2)c1	28.1
O=C(O)c1cccnc1CN1CCCCC1CCc1ccccn1 (centres undefined)	37.6
N#Cc1ccc(OCC(O)CN2CCC(c3ccn[nH]3)CC2)cc1 (centres undefined)	7.08
C[C@@H]1CN(c2ccc(Cl)cn2)C[C@@]1(O)C1CC1	25.145
Cc1cc(N)cc(C2CN(Cc3cc[nH]n3)CCO2)n1 (centres undefined)	0.301
O=C(NCC(=O)N1CCc2ccccc2C1)c1cnccn1	-112
O=c1[nH]c(N2CCCCC2)nc2nccc(-c3ccc4c(c3)OCO4)c12	-5.59
Cc1cnc(CN(C)C2CCN(CC(=O)Nc3nccs3)C2)o1 (centres undefined)	9.14
CC(NC(=O)CCC(=O)c1cccs1)c1nnc2n1CCC2 (centres undefined)	-31.5
Cc1csc2ncc(-c3ccnc(NC4CCOCC4)n3)c(=O)n12	-9.27
CCNC(=O)CCN1CCC(c2cc(N3CCOCC3)nc(C)n2)CC1	38.5
Cc1nc(Nc2ncccn2)cc(C2CN(C(=O)c3cccnc3)C2)n1	37.6
CCn1c(CN2CCN(CCOC)CC2)nc2c(F)cccc21	46.95
CCN(Cc1ccc2c(c1)OCO2)c1ncc(S(N)(=O)=O)s1	27.5
O=C(Nc1cccc(CN2CCOC2=O)c1)N1CCCCCC1	-4.12

Structure (SMILES)	INHIBITION [%]
O=C(c1ccc(F)cc1F)N1C[C@@H]2CC[C@H]1CN(Cc1ccccc1)C2	41.5
CN(C)C(=O)N1CCN(C(=O)c2ccccc2)CC2(CNC(=O)C2)C1 (centres undefined)	-0.804
CC(=O)c1cccc(NC(=O)NCCc2nnc[nH]2)c1	66.5
Cc1ccc(CN(C(=O)NC2CCS(=O)(=O)C2)C2CC2)o1 (centres undefined)	2.79
Cc1nc(-c2ccsc2)ccc1C(=O)NCCCN1CCOCC1	25.315
Cc1nc(C2CCCN2C(=O)c2ccc(N(C)C)nn2)no1 (centres undefined)	-16.98
O=C(c1cnc2ccccc2c1)N1CCCC(O)(CN2CCCC2)C1 (centres undefined)	16.2
O=C(O)c1ccnc(SCc2ccccc2)c1	13.5
COc1ccccc1CN(Cc1nc(C)no1)C1CC1	17.4
CC(C)C(=O)N1CCCC(c2cc(C(F)F)n3ncnc3n2)C1 (centres undefined)	39.8
CN1CCC(Cc2cccc(-c3cc(F)ccc3C(=O)O)n2)CC1	23.4
CCn1cc(S(=O)(=O)NC2(CN3CCOCC3)CCCCC2)c(C)n1	-10.5
CC(C)c1nccn1-c1cncc(C2CCCN(C3CCCCC3)C2)n1 (centres undefined)	44.1
Cn1c(=O)oc2ccc(NC(=O)N3CCc4ccccc4C3)cc21	-3.43
CN(C)C(=O)N1CCC2(CC1)NC(=O)c1ccccc12	-13.9
CN(C)C(=O)Cc1ccc(NC(=O)c2cn(C)nn2)cc1	20
CCCC(=O)N1CCOC2(COCCN(CC(=O)NC)C2)C1 (centres undefined)	3.25
CN1CCN(c2cnn(CCn3cccn3)c(=O)c2)CC1	57.3
COc1nc2c(cc1C(=O)NC(C)Cc1cnccn1)CCC2 (centres undefined)	-40.5
CCS(=O)(=O)N1CCc2ccc(NC(=O)Nc3cccc(C)c3)cc21	85
OC1(CNCCc2nc3c(s2)CCCC3)CNCCOC1 (centres undefined)	-12.1
C=C(C)CN1CCC(NC(=O)NCCc2cccc(C(N)=O)c2)CC1	57.3
CN(Cc1ccc(Cl)s1)C(=O)Nc1ccc(N(C)C)nc1	58.8
O=C(C1CCC1)N1C[C@H]2CC[C@@H](C1)N(S(=O)(=O)c1ccccc1)C2	-49.3
Cc1noc([C@@H]2CCO[C@@H]3CCN(Cc4ccc(C)s4)C[C@@H]32)n1	53.2
Cc1nsc(N2CCN(CC(=O)NCc3cccnc3)CC2)n1	-101
